Test results taken from paper PMC5540273 (PLoS ONE, 2017).

Tests used:
Conditions in all cases: concentration: 1 μM,replicates: in singlicate; n = 1
[1] = tested on: ZAK
[2] = tested on: ZAP70
[3] = tested on: T1, p38-alpha
T1 construct: gene MAPK14

[4] = tested on: T2, p38-beta
T2 construct: gene MAPK11

[5] = tested on: p38-delta
[6] = tested on: T3, p38-gamma
T3 construct: gene MAPK12
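Note: KINOMEscan kinase panel screen.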

With `Cn1ccc2ncnc(Oc3ccc(NC(=O)Nc4cncc(C(F)(F)F)c4)c(Cl)c3)c21` the “%Inh” value [1] was 0%, the “%Inh” value [2] was 0% and the “%Inh” value [3] was 47%. The “%Inh” value [4] was 30%, the “%Inh” value [5] was 0% and the “%Inh” value [6] was 0%.
For `C[C@@H]1CNc2c(sc3ccc4nc(-c5ccncc5)ccc4c23)C(=O)N1`, the “%Inh” value [1] was 0%, the “%Inh” value [2] was 0% and the “%Inh” value [3] was 0%. The “%Inh” value [4] was 8%, the “%Inh” value [5] was 11% and the “%Inh” value [6] was 16%.
`C[C@@H](Oc1cc(-n2cnc3cc(-c4ccncc4)ccc32)sc1C(N)=O)c1ccccc1Cl` [GSK479719] was tested, and the “%Inh” value [1] was 0%, the “%Inh” value [2] was 15% and the “%Inh” value [3] was 71%. For the same compound, the “%Inh” value [4] was 0%, the “%Inh” value [5] was 14% and the “%Inh” value [6] was 0%.
With `CC(C)S(=O)(=O)N1CCN(Cc2ccc3c(c2)nc(NC(=O)c2ccsc2)n3C[C@H](O)c2ccccc2)CC1` [GW635815] the “%Inh” value [1] was 1%, the “%Inh” value [2] was 0% and the “%Inh” value [3] was 6%. For the same compound, the “%Inh” value [4] was 4%, the “%Inh” value [5] was 47% and the “%Inh” value [6] was 0%.
In the case of `COC(=O)c1cccc(NC(=O)NC2CCN(c3ccnc(NCc4ccc(F)cc4)n3)CC2)c1` [GSK1379860], the “%Inh” value [1] is reported as 0%, the “%Inh” value [2] is reported as 0% and the “%Inh” value [3] is reported as 0%. For the same compound, the “%Inh” value [4] was 0%, the “%Inh” value [5] was 34% and the “%Inh” value [6] was 0%.
In the case of `O=C(NOCC1CC1)c1cc(Br)c(F)c(F)c1Nc1ccc(I)cc1Cl`, the “%Inh” value [1] is reported as 0%, the “%Inh” value [2] is reported as 0% and the “%Inh” value [3] is reported as 0%. For the same compound, the “%Inh” value [4] was 1%, the “%Inh” value [5] was 35% and the “%Inh” value [6] was 0%.
For `O=c1[nH]cc(-c2ccc(O)cc2)c2sc(-c3ccncc3)cc12` [GSK1033723], the “%Inh” value [1] was 1%, the “%Inh” value [2] was 0% and the “%Inh” value [3] was 0%. For the same compound, the “%Inh” value [4] was 0%, the “%Inh” value [5] was 0% and the “%Inh” value [6] was 26%.
`O=C(Nc1cccc(Oc2ccc3nccn3n2)c1)Nc1cccc(C(F)(F)F)c1` was tested, and the “%Inh” value [1] was 97.8%, the “%Inh” value [2] was 3% and the “%Inh” value [3] was 17%. For the same compound, the “%Inh” value [4] was 12%, the “%Inh” value [5] was 0% and the “%Inh” value [6] was 19%.
For `Cl.Cl.NC[C@H](CC1CCCCC1)NC(=O)c1ccc(-c2ccnc3[nH]ccc23)s1` [GSK1581428], the “%Inh” value [1] was 0%, the “%Inh” value [2] was 0% and the “%Inh” value [3] was 0%. For the same compound, the “%Inh” value [4] was 0%, the “%Inh” value [5] was 7% and the “%Inh” value [6] was 13%.
In the case of `CN1CCN(CCNc2nc3cc(Oc4ccc(NC(=O)Nc5cc(C(F)(F)F)ccc5F)cc4)ccc3[nH]2)CC1.Cl.Cl` [GW768504], the “%Inh” value [1] is reported as 2%, the “%Inh” value [2] is reported as 12% and the “%Inh” value [3] is reported as 0%. The “%Inh” value [4] was 7%, the “%Inh” value [5] was 0% and the “%Inh” value [6] was 27%.
For `CS(=O)(=O)c1cccc(CNc2nc(Nc3ccc4c(c3)[C@@H]3C[C@@H]4CNC3=O)ncc2C(F)(F)F)c1`, the “%Inh” value [1] was 0%, the “%Inh” value [2] was 58% and the “%Inh” value [3] was 0%. For the same compound, the “%Inh” value [4] was 0%, the “%Inh” value [5] was 69% and the “%Inh” value [6] was 10%.
In the case of `NC(=O)c1ccc(-c2cc3ncnc(SCC(=O)O)c3s2)cc1`, the “%Inh” value [1] is reported as 0%, the “%Inh” value [2] is reported as 0% and the “%Inh” value [3] is reported as 0%. The “%Inh” value [4] was 2%, the “%Inh” value [5] was 24% and the “%Inh” value [6] was 0%.
For `Cc1ccc(Nc2ccnc(Nc3ccc4c(c3)CS(=O)(=O)C4)n2)cc1O.Cl` [GW579362], the “%Inh” value [1] was 56%, the “%Inh” value [2] was 37% and the “%Inh” value [3] was 96.8%. The “%Inh” value [4] was 85%, the “%Inh” value [5] was 99.8% and the “%Inh” value [6] was 23%.
`Cn1ccc2ncnc(Oc3ccc(NC(=O)Nc4cnn(C(C)(C)C)c4)c(Cl)c3)c21` was tested, and the “%Inh” value [1] was 0%, the “%Inh” value [2] was 6% and the “%Inh” value [3] was 91.6%. The “%Inh” value [4] was 28%, the “%Inh” value [5] was 3% and the “%Inh” value [6] was 24%.
For `COC(=O)c1cccc(NC(=O)NC2CCN(c3ccnc(Nc4cc(OC)c(OC)c(OC)c4)n3)C2)c1` (stereo not drawn) [GSK1379767], the “%Inh” value [1] was 3%, the “%Inh” value [2] was 17% and the “%Inh” value [3] was 37%. The “%Inh” value [4] was 0%, the “%Inh” value [5] was 22% and the “%Inh” value [6] was 0%.
`CC(=O)Nc1nc2cnc(Nc3cc(NC(=O)c4cccc(CC(C)(C)C#N)c4)ccc3C)nc2s1` was tested, and the “%Inh” value [1] was 0%, the “%Inh” value [2] was 5% and the “%Inh” value [3] was 100%. For the same compound, the “%Inh” value [4] was 100%, the “%Inh” value [5] was 43% and the “%Inh” value [6] was 74%.
With `COc1cccc(C2=C(Nc3cccc(Cl)c3)C(=O)NC2=O)c1` [SB-341556] the “%Inh” value [1] was 16%, the “%Inh” value [2] was 1% and the “%Inh” value [3] was 0%. For the same compound, the “%Inh” value [4] was 0%, the “%Inh” value [5] was 11% and the “%Inh” value [6] was 0%.
With `O=C(Nc1ccc(Oc2ccc3nc(NC(=O)C4CC4)cn3n2)c(F)c1)c1cccn(-c2ccccc2)c1=O` the “%Inh” value [1] was 77%, the “%Inh” value [2] was 0% and the “%Inh” value [3] was 4%. The “%Inh” value [4] was 9%, the “%Inh” value [5] was 0% and the “%Inh” value [6] was 87%.
`c1ccc(Oc2ccc(Nc3ccnc4ccc(-c5ccccn5)cc34)cc2)cc1` [GW407034] was tested, and the “%Inh” value [1] was 53%, the “%Inh” value [2] was 0% and the “%Inh” value [3] was 0%. The “%Inh” value [4] was 4%, the “%Inh” value [5] was 19% and the “%Inh” value [6] was 0%.
With `NC(=O)Nc1sc(-c2ccc(F)cc2)cc1C(N)=O` [GW789449] the “%Inh” value [1] was 21%, the “%Inh” value [2] was 5% and the “%Inh” value [3] was 6%. The “%Inh” value [4] was 0%, the “%Inh” value [5] was 0% and the “%Inh” value [6] was 16%.
In the case of `CC(=O)c1c(-c2ccncc2)[nH]c(-c2ccncc2)c1C` [GW493036], the “%Inh” value [1] is reported as 34%, the “%Inh” value [2] is reported as 48% and the “%Inh” value [3] is reported as 34%. The “%Inh” value [4] was 0%, the “%Inh” value [5] was 49% and the “%Inh” value [6] was 19%.
With `C[C@@H](Oc1cc(-n2cnc3ccc(-c4ccncc4)cc32)sc1C(N)=O)c1ccccc1Cl` [GSK483724] the “%Inh” value [1] was 21%, the “%Inh” value [2] was 61% and the “%Inh” value [3] was 1%. The “%Inh” value [4] was 0%, the “%Inh” value [5] was 39% and the “%Inh” value [6] was 0%.
With `CC(C)c1nc(-c2cccc(NS(=O)(=O)c3ccccc3)c2)c(-c2ccnc(Nc3ccc4c(c3)CN(C)CC4)n2)s1` [GSK1649598] the “%Inh” value [1] was 98.6%, the “%Inh” value [2] was 7% and the “%Inh” value [3] was 91.5%. For the same compound, the “%Inh” value [4] was 35%, the “%Inh” value [5] was 48% and the “%Inh” value [6] was 7%.
With `CCn1c(-c2nonc2N)nc2cncc(CNC3CCNCC3)c21.Cl` [SB-747651] the “%Inh” value [1] was 7%, the “%Inh” value [2] was 32% and the “%Inh” value [3] was 0%. For the same compound, the “%Inh” value [4] was 0%, the “%Inh” value [5] was 44% and the “%Inh” value [6] was 10%.
With `Cl.c1ccc(Oc2ccc(Nc3ccnc4cc(-c5ccc(CN6CCNCC6)o5)ccc34)cc2)nc1` [GW567142] the “%Inh” value [1] was 60%, the “%Inh” value [2] was 0% and the “%Inh” value [3] was 12%. For the same compound, the “%Inh” value [4] was 0%, the “%Inh” value [5] was 39% and the “%Inh” value [6] was 5%.
`Cc1n[nH]c2cc(Nc3ccnc(Nc4cccc(CN5CCOCC5)c4)n3)ccc12` [GW682569] was tested, and the “%Inh” value [1] was 14%, the “%Inh” value [2] was 17% and the “%Inh” value [3] was 11%. For the same compound, the “%Inh” value [4] was 0%, the “%Inh” value [5] was 28% and the “%Inh” value [6] was 0%.
In the case of `Cn1ccc2ncnc(Oc3ccc(NC(=O)Nc4ccnc(C(F)(F)F)c4)c(Cl)c3)c21`, the “%Inh” value [1] is reported as 17%, the “%Inh” value [2] is reported as 0% and the “%Inh” value [3] is reported as 18%. The “%Inh” value [4] was 0%, the “%Inh” value [5] was 25% and the “%Inh” value [6] was 0%.
`CSc1nccc(-c2c(-c3ccc(F)cc3)ncn2CCCN2CCOCC2)n1.Cl` [SB-217146] was tested, and the “%Inh” value [1] was 0%, the “%Inh” value [2] was 8% and the “%Inh” value [3] was 67%. The “%Inh” value [4] was 0%, the “%Inh” value [5] was 0% and the “%Inh” value [6] was 2%.
With `O=C1NCCc2[nH]c(-c3ccncc3)cc21` the “%Inh” value [1] was 20%, the “%Inh” value [2] was 0% and the “%Inh” value [3] was 2%. The “%Inh” value [4] was 27%, the “%Inh” value [5] was 62% and the “%Inh” value [6] was 26%.
With `O=C(NCC1CC1)c1ccc(-c2cc(C(=O)NC3CC3)ccc2F)cc1` [GW810445] the “%Inh” value [1] was 0%, the “%Inh” value [2] was 0% and the “%Inh” value [3] was 55%. The “%Inh” value [4] was 0%, the “%Inh” value [5] was 0% and the “%Inh” value [6] was 29%.
With `C[C@@H](Oc1cc(-n2cnc3cc(-c4cnn(C)c4)ccc32)sc1C(N)=O)c1ccccc1Cl` [GSK580432] the “%Inh” value [1] was 6%, the “%Inh” value [2] was 0% and the “%Inh” value [3] was 0%. For the same compound, the “%Inh” value [4] was 0%, the “%Inh” value [5] was 0% and the “%Inh” value [6] was 0%.
In the case of `CN1CCN(CCCNc2nccc(-c3c(-c4ccc(F)cc4)nn4cc(C(N)=O)ccc34)n2)CC1` [GW622475], the “%Inh” value [1] is reported as 31%, the “%Inh” value [2] is reported as 0% and the “%Inh” value [3] is reported as 99.9%. For the same compound, the “%Inh” value [4] was 79%, the “%Inh” value [5] was 26% and the “%Inh” value [6] was 13%.
With `CCOC(=O)N1CCC(n2cnc(-c3ccc(F)cc3)c2-c2ccnc(N)n2)CC1` [SB-219952] the “%Inh” value [1] was 9%, the “%Inh” value [2] was 14% and the “%Inh” value [3] was 95.3%. The “%Inh” value [4] was 34%, the “%Inh” value [5] was 0% and the “%Inh” value [6] was 23%.
In the case of `Cl.Nc1n[nH]c2cc(-c3ccccn3)ccc12` [GSK2189892], the “%Inh” value [1] is reported as 14%, the “%Inh” value [2] is reported as 0% and the “%Inh” value [3] is reported as 0%. The “%Inh” value [4] was 0%, the “%Inh” value [5] was 22% and the “%Inh” value [6] was 4%.
For `COc1cccc(CNC(=O)NC2CCN(c3ccnc(Nc4cc(OC)c(OC)c(OC)c4)n3)C2)c1` (stereo not drawn) [GSK1379765], the “%Inh” value [1] was 26%, the “%Inh” value [2] was 43% and the “%Inh” value [3] was 12%. For the same compound, the “%Inh” value [4] was 0%, the “%Inh” value [5] was 44% and the “%Inh” value [6] was 1%.
With `CC(=O)Nc1ccc(-c2cc3ncnc(SCC(=O)O)c3s2)cc1` the “%Inh” value [1] was 40%, the “%Inh” value [2] was 2% and the “%Inh” value [3] was 12%. For the same compound, the “%Inh” value [4] was 1%, the “%Inh” value [5] was 29% and the “%Inh” value [6] was 0%.
In the case of `Cc1ccc(C(=O)Nc2ccc(Oc3ccc4nc(NC(=O)C5CC5)cn4c3)c(F)c2)c(=O)n1-c1ccccc1`, the “%Inh” value [1] is reported as 96.1%, the “%Inh” value [2] is reported as 0% and the “%Inh” value [3] is reported as 0%. For the same compound, the “%Inh” value [4] was 0%, the “%Inh” value [5] was 0% and the “%Inh” value [6] was 34%.
